The supplement of paper PMC7156485
± gives the standard deviation of the averaged measurements.

Assays:
Settings in all cases: concentration: 10 µM; 24 h
HCC1569 [1] = experiment: cell number relative to DMSO (% of DMSO); higher = more cells (less growth inhibition / toxicity)
Method in brief: (§1)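 Treatment: HCC1569 and TDF cells, 800 per well in 384-well plates with RPMI and 10% FBS, were given compounds at 10 µM for 24 h at 37 °C, in triplicate. Readout: after 3.7% formaldehyde fixation, cells were stained with a rabbit anti-H1.0 antibody, an AlexaFluor 647 secondary and DAPI. Reported values are H1.0 nuclear intensity or cell number as percent of the plate control, taken as the median of replicates, with positional smoothing for HCC1569.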

TDF [2] = experiment: as above
Method in brief: as §1

TDF [3] = experiment: H1.0 immunofluorescence intensity relative to DMSO (% of DMSO); higher = stronger H1.0 induction, active = 120 or more
Method in brief: as §1

HCC1569 [4] = experiment: H1.0 immunofluorescence intensity relative to DMSO (% of DMSO); higher = stronger H1.0 induction, active = 140 or more
Method in brief: as §1
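Throughout, for H1.0 immunofluorescence intensity relative to DMSO: TDF is a line of transformed human dermal fibroblasts of mesenchymal origin.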
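Throughout, for cell number relative to DMSO: TDF denotes transformed human dermal fibroblasts of mesenchymal origin.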

SMILES: CC(C=CC1=C(C)CCCC1(C)C)=CC=CC(C)=CC(=O)Nc1ccc(O)cc1 [Fenretinide]
- cell number (HCC1569 [1]): 51.1
- cell number (TDF [2]): 106
- H1.0 immunofluorescence intensity (TDF [3]): 97.8 (inactive)
- H1.0 immunofluorescence intensity (HCC1569 [4]): 181 (active)

SMILES: CCCCCCCCCCCCCCCC(=O)NC(CN1CCOCC1)C(O)c1ccccc1 (racemic)
- cell number (HCC1569 [1]): 103
- cell number (TDF [2]): 94.8
- H1.0 immunofluorescence intensity (TDF [3]): 97.6 (inactive)
- H1.0 immunofluorescence intensity (HCC1569 [4]): 102 (inactive)

SMILES: c1ccc2c(Cc3c[nH]c4ccccc34)c[nH]c2c1 [Diindolylmethane]
- cell number (HCC1569 [1]): 100.67 ± 0.0078
- cell number (TDF [2]): 97.9 ± 2.8
- H1.0 immunofluorescence intensity (TDF [3]): 98.8 (inactive)
- H1.0 immunofluorescence intensity (HCC1569 [4]): 91.6 (inactive)

SMILES: Cc1cccc(C)c1OCC(C)N.Cl (stereo unspecified) [Mexiletene hydrochloride]
- cell number (HCC1569 [1]): 104
- cell number (TDF [2]): 104
- H1.0 immunofluorescence intensity (TDF [3]): 87.8 (inactive)
- H1.0 immunofluorescence intensity (HCC1569 [4]): 94.3 (inactive)

SMILES: CN(C)CCCN1c2ccccc2CCc2ccccc21.Cl [Imipramine.HCl]
- cell number (HCC1569 [1]): 100
- cell number (TDF [2]): 97.4
- H1.0 immunofluorescence intensity (TDF [3]): 95.2 (inactive)
- H1.0 immunofluorescence intensity (HCC1569 [4]): 100 (inactive)

SMILES: C[C@@H](O)[C@H]1C(=O)N2C(C(=O)O)=C(SCCN=CN)C[C@H]12.O
- cell number (HCC1569 [1]): 101
- cell number (TDF [2]): 104
- H1.0 immunofluorescence intensity (TDF [3]): 99.9 (inactive)
- H1.0 immunofluorescence intensity (HCC1569 [4]): 93.3 (inactive)

SMILES: N#CC(=C1Nc2ccccc2S1)c1ccnc(NCCc2cccnc2)n1 [JNK Inhibitor V]
- cell number (HCC1569 [1]): 73.6
- cell number (TDF [2]): 87.4
- H1.0 immunofluorescence intensity (TDF [3]): 108 (inactive)
- H1.0 immunofluorescence intensity (HCC1569 [4]): 123 (inactive)

SMILES: NCCCCN=C(N)N.O=S(=O)(O)O [Agmatine sulfate]
- cell number (HCC1569 [1]): 106
- cell number (TDF [2]): 98.2
- H1.0 immunofluorescence intensity (TDF [3]): 88.7 (inactive)
- H1.0 immunofluorescence intensity (HCC1569 [4]): 92.4 (inactive)

SMILES: COc1ncnc(NS(=O)(=O)c2ccc(N)cc2)c1OC [Sulfadoxine]
- cell number (HCC1569 [1]): 104
- cell number (TDF [2]): 97.4
- H1.0 immunofluorescence intensity (TDF [3]): 91.9 (inactive)
- H1.0 immunofluorescence intensity (HCC1569 [4]): 89.2 (inactive)

SMILES: CNC(=O)C1OC(n2cnc3c(N)ncnc32)C(O)C1O (stereo unspecified) [5'-N-Methyl carboxamidoadenosine]
- cell number (HCC1569 [1]): 110
- cell number (TDF [2]): 110
- H1.0 immunofluorescence intensity (TDF [3]): 104 (inactive)
- H1.0 immunofluorescence intensity (HCC1569 [4]): 98.9 (inactive)

SMILES: CCCC1CC(C(=O)NC(C(C)Cl)C2OC(SC)C(O)C(O)C2O)N(C)C1.Cl (stereo unspecified) [Clindamycin.HCl]
- cell number (HCC1569 [1]): 111
- cell number (TDF [2]): 110
- H1.0 immunofluorescence intensity (TDF [3]): 106 (inactive)
- H1.0 immunofluorescence intensity (HCC1569 [4]): 91.3 (inactive)

SMILES: CC(C)(C)NCC(O)c1ccc(O)c(CO)c1.CC(C)(C)NCC(O)c1ccc(O)c(CO)c1.O=S(=O)(O)O (stereo unspecified) [Albuterol hemisulfate]
- cell number (HCC1569 [1]): 99.8
- cell number (TDF [2]): 103
- H1.0 immunofluorescence intensity (TDF [3]): 92.5 (inactive)
- H1.0 immunofluorescence intensity (HCC1569 [4]): 107 (inactive)

SMILES: CCc1cccc(N(C)C(N)=Nc2cccc3ccccc23)c1.Cl
- cell number (HCC1569 [1]): 87.1
- cell number (TDF [2]): 90
- H1.0 immunofluorescence intensity (TDF [3]): 115 (inactive)
- H1.0 immunofluorescence intensity (HCC1569 [4]): 95.9 (inactive)

SMILES: CCn1cc(C(=O)O)c(=O)c2cc(F)c(N3CCNC(C)C3)c(F)c21 (stereo unspecified) [Lomefloxacin]
- cell number (HCC1569 [1]): 101
- cell number (TDF [2]): 90.9
- H1.0 immunofluorescence intensity (TDF [3]): 95.3 (inactive)
- H1.0 immunofluorescence intensity (HCC1569 [4]): 100 (inactive)

SMILES: COc1ccnc(CS(=O)c2nc3ccc(OC(F)F)cc3[nH]2)c1OC (stereo unspecified) [Pantoprazole]
- cell number (HCC1569 [1]): 100
- cell number (TDF [2]): 105
- H1.0 immunofluorescence intensity (TDF [3]): 102 (inactive)
- H1.0 immunofluorescence intensity (HCC1569 [4]): 103 (inactive)

SMILES: O=C1N(c2ccccc2)c2ccccc2C1(Cc1ccncc1)Cc1ccncc1 [Linopirdine]
- cell number (HCC1569 [1]): 108
- cell number (TDF [2]): 112
- H1.0 immunofluorescence intensity (TDF [3]): 93.9 (inactive)
- H1.0 immunofluorescence intensity (HCC1569 [4]): 94.7 (inactive)

SMILES: OCC1NC(CO)C(O)C1O [(2R,5R)-Bis(hydroxymethyl)-(3R,4R)-dihydroxypyrrolidine]
- cell number (HCC1569 [1]): 102
- cell number (TDF [2]): 101
- H1.0 immunofluorescence intensity (TDF [3]): 91.3 (inactive)
- H1.0 immunofluorescence intensity (HCC1569 [4]): 84.7 (inactive)

SMILES: C#CC1(O)CCC2C3CCC4=CC(=O)CCC4C3CCC21C (stereo unspecified) [Norethindrone]
- cell number (HCC1569 [1]): 96.5
- cell number (TDF [2]): 91
- H1.0 immunofluorescence intensity (TDF [3]): 99.5 (inactive)
- H1.0 immunofluorescence intensity (HCC1569 [4]): 109 (inactive)

SMILES: O=C(CCCCCCC(=O)Nc1ccccc1)NO
- cell number (HCC1569 [1]): 101
- cell number (TDF [2]): 95.7
- H1.0 immunofluorescence intensity (TDF [3]): 121 (active)
- H1.0 immunofluorescence intensity (HCC1569 [4]): 100 (inactive)

SMILES: CC(=O)SC1CC2=CC(=O)CCC2(C)C2CCC3(C)C(CCC34CCC(=O)O4)C12 (stereo unspecified) [Spironolactone]
- cell number (HCC1569 [1]): 99.1 ± 3.8
- cell number (TDF [2]): 105 ± 7.3
- H1.0 immunofluorescence intensity (TDF [3]): 92.2 (inactive)
- H1.0 immunofluorescence intensity (HCC1569 [4]): 104 (inactive)

SMILES: CNNCc1ccc(C(=O)NC(C)C)cc1 [Procarbazine]
- cell number (HCC1569 [1]): 102
- cell number (TDF [2]): 106
- H1.0 immunofluorescence intensity (TDF [3]): 92.4 (inactive)
- H1.0 immunofluorescence intensity (HCC1569 [4]): 108 (inactive)

SMILES: Cc1[nH]c(C=C2C(=O)Nc3ccc(S(=O)(=O)N(C)c4cccc(Cl)c4)cc32)c(C)c1C(=O)N1CCN(C)CC1 [Met Kinase Inhibitor]
- cell number (HCC1569 [1]): 81.6
- cell number (TDF [2]): 59.6
- H1.0 immunofluorescence intensity (TDF [3]): 92 (inactive)
- H1.0 immunofluorescence intensity (HCC1569 [4]): 149 (active)

SMILES: CCCC(=O)NCCc1c2n(c3ccc(OC)cc13)Cc1ccccc1-2
- cell number (HCC1569 [1]): 92.4
- cell number (TDF [2]): 99.3
- H1.0 immunofluorescence intensity (TDF [3]): 97.1 (inactive)
- H1.0 immunofluorescence intensity (HCC1569 [4]): 108 (inactive)

SMILES: O=C(Nc1cccc(C(F)(F)F)c1)Nc1cc(S(=O)(=O)NC2CC2)ccc1-c1ccsc1
- cell number (HCC1569 [1]): 91.2
- cell number (TDF [2]): 89.5
- H1.0 immunofluorescence intensity (TDF [3]): 94.6 (inactive)
- H1.0 immunofluorescence intensity (HCC1569 [4]): 130 (inactive)
